Results taken from PubChem BioAssay (Tox21).
Inconclusive results are not listed. A call without a number means that no potency is given here. Activity calls are given as the source filed them. Unless noted, calls come from the whole dose curve.

Test system: not listed separately
Assay: qHTS assay to identify small molecule antagonists of the farnesoid-X-receptor (FXR) signaling pathway - cell viability counter screen (AID 743221; active = well fitted cell-killing curve with a large enough effect in the repeat runs, not every such curve was filed as active; note: nearly all actives have a fitted effect of over 50% in size; note: potency is the fitted concentration of half-maximal effect)
Conditions: FXR-bla HEK293T viability, CellTiter-Glo luminescence, 16 h; series mostly up to 62.6 µM; activity change, negative = cytotoxicity: at the top concentration
Outline: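 HEK 293T FXR-bla cells, 5 h pre-incubation; compound + CDCA 50 uM final, 16 h, 37 C; beta-lactamase FRET read first, then CellTiter-Glo luminescence, 30 min RT.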

| SMILES | Potency | activity change, negative = cytotoxicity |
| --- | --- | --- |
| CC(C)NCC(O)c1ccc(O)c(O)c1 (configuration not stated) | inactive |  |
| NC(CO)(CO)CO | inactive |  |
| CC(=O)Nc1c(I)c(NC(C)=O)c(I)c(C(=O)O)c1I | inactive |  |
| CNNCc1ccc(C(=O)NC(C)C)cc1 | inactive |  |
| CC(C)c1c(C(=O)Nc2ccccc2)c(-c2ccccc2)c(-c2ccc(F)cc2)n1CC[C@@H](O)C[C@@H](O)CC(=O)O | inactive |  |
| CCc1nc(N)nc(N)c1-c1ccc(Cl)cc1 | 24.9 µM (active) |  |
| CN1CCC[C@H]1c1cccnc1 | inactive |  |
| CC(=O)CCC(=O)O | inactive |  |
| CCCCCCc1ccc(O)cc1O |  | -20.3% (inactive) |

Target: Vitamin D3 receptor (Homo sapiens) (UniProt P11473)
Sequence (P11473 whole entry, looked up): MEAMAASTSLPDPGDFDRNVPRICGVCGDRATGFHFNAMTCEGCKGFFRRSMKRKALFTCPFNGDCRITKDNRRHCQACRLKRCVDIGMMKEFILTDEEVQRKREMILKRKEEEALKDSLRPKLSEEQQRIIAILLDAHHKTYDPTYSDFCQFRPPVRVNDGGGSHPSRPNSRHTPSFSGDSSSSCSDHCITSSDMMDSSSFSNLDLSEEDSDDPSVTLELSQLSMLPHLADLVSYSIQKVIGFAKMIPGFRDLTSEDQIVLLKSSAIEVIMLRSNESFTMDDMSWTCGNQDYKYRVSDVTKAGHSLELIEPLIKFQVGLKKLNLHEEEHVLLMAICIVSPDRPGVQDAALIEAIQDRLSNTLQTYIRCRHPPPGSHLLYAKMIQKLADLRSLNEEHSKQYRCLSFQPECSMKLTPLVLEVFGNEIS
Assay: qHTS assay to identify small molecule agonists of the vitamin D receptor (VDR) signaling pathway (AID 743222)
Conditions: HEK293T VDR-UAS-bla, beta-lactamase FRET ratio, 16 h; series mostly up to 63.5 µM; activation: at the top concentration
Outline: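 VDR-bla cells were plated 4 h at 37C/5% CO2, then exposed to compounds in DMSO for 16 h. After LiveBLAzer B/G FRET substrate addition and 2 h at room temperature, beta-lactamase reporter fluorescence was read.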

| SMILES | activation | Potency |
| --- | --- | --- |
| O=C(Nc1ncc([N+](=O)[O-])s1)c1cccs1 | -5.3% (inactive) |  |
| COc1ccc(OC(F)(F)F)cc1CN[C@H]1CCCN[C@H]1c1ccccc1 | -19.6% (inactive) |  |
| O=C(O)c1ccccc1 |  | inactive |
| C/C=C/C=C/C(=O)O |  | inactive |
| C[C@](N)(Cc1ccc(O)c(O)c1)C(=O)O |  | inactive |
| F[B-](F)(F)F |  | inactive |
| O=C(O)CC(O)C(=O)O (configuration not stated) |  | inactive |
| CC(=O)CC(c1ccccc1)c1c(O)c2ccccc2oc1=O (configuration not stated) |  | inactive |
| CC(C)NCC(O)c1ccc(O)c(O)c1 (configuration not stated) |  | inactive |
| C1CCC(C(CC2CCCCN2)C2CCCCC2)CC1 (configuration not stated) | -15.5% (inactive) |  |
| NC(CO)(CO)CO |  | inactive |
| CNNCc1ccc(C(=O)NC(C)C)cc1 |  | inactive |
| CC(C)c1c(C(=O)Nc2ccccc2)c(-c2ccccc2)c(-c2ccc(F)cc2)n1CC[C@@H](O)C[C@@H](O)CC(=O)O |  | inactive |
| CCc1nc(N)nc(N)c1-c1ccc(Cl)cc1 |  | inactive |
| CN1CCC[C@H]1c1cccnc1 |  | inactive |
| CC(=O)CCC(=O)O |  | inactive |
| CCCCCCc1ccc(O)cc1O |  | inactive |

Target: Vitamin D3 receptor (Homo sapiens) (UniProt P11473)
Assay: qHTS assay to identify small molecule antagonists of the vitamin D receptor (VDR) signaling pathway (AID 743223; active = well fitted inhibition curve with a large enough effect in the signal ratio in the repeat runs, not every such curve was filed as active; the % refers to the signal ratio; note: potency is the fitted concentration of half-maximal effect)
Conditions: VDR-UAS-bla HEK293T, beta-lactamase FRET ratio, 16 h; series mostly up to 61 µM; activity change, negative = inhibition: at the top concentration
Outline: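 Beta-lactamase reporter read-out: FRET substrate fluorescence after 2 h at room temperature, following 16 h exposure of VDR-bla cells to test compound plus 3 nM (final) 1alpha,25-dihydroxyvitamin D3 agonist at 37C.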

| SMILES | activity change, negative = inhibition | Potency |
| --- | --- | --- |
| O=C(Nc1ncc([N+](=O)[O-])s1)c1cccs1 | 0.463% (inactive) |  |
| O=C(O)c1ccccc1 |  | inactive |
| C/C=C/C=C/C(=O)O |  | inactive |
| C[C@](N)(Cc1ccc(O)c(O)c1)C(=O)O |  | inactive |
| F[B-](F)(F)F |  | inactive |
| O=C(O)CC(O)C(=O)O (configuration not stated) |  | inactive |
| CC(=O)CC(c1ccccc1)c1c(O)c2ccccc2oc1=O (configuration not stated) |  | inactive |
| CC(C)NCC(O)c1ccc(O)c(O)c1 (configuration not stated) |  | inactive |
| C1CCC(C(CC2CCCCN2)C2CCCCC2)CC1 (configuration not stated) |  | 21.3 µM (active) |
| NC(CO)(CO)CO |  | inactive |
| CNNCc1ccc(C(=O)NC(C)C)cc1 |  | inactive |
| CC(C)c1c(C(=O)Nc2ccccc2)c(-c2ccccc2)c(-c2ccc(F)cc2)n1CC[C@@H](O)C[C@@H](O)CC(=O)O | 16.7% [at 28.5 µM] (inactive) |  |
| CCc1nc(N)nc(N)c1-c1ccc(Cl)cc1 |  | inactive |
| CN1CCC[C@H]1c1cccnc1 |  | inactive |
| CC(=O)CCC(=O)O |  | inactive |
| CCCCCCc1ccc(O)cc1O | 2.51% (inactive) |  |
